Results with a measured potency or affinity are listed apart. Active and inactive are the calls of the source.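 How the source made its calls: active means every repeat run showing a signal drop whose fitted half-maximal concentration is at most twice the top tested concentration; inconclusive means repeat runs disagree, or flat partial drop, or poor fit; inactive means the rest.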
Assay: general mammalian cell viability loss – activator set, cherry-pick, cytotoxicity control for miR-122 modulator project, dose response (AID 720690);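 further: 0% = neutral control wells and -100% = MG132 cytotoxic control wells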
Settings: HEK293T viability, CellTiter-Glo luminescence, 48 h; series mostly up to 26 µM; activity change, negative = cytotoxicity: at the top concentration

SMILES | activity change, negative = cytotoxicity
CCCNC(=O)Nc1ccc2c(c1)C(=O)N(C)[C@@H]1CC[C@H](CC(=O)NCC3CCCCC3)O[C@H]1CO2 | 3.61% (inactive)
CN1C(=O)c2cc(NC(=O)c3cccc(F)c3)ccc2OC[C@H]2O[C@H](CC(=O)O)CC[C@@H]21 | -4.45% (inactive)
CN1C(=O)c2cc(NC(=O)c3cccs3)ccc2OC[C@@H]2O[C@H](CC(=O)NCC(F)(F)F)CC[C@H]21 | -2.83% (inactive)
Nc1nc(Cl)nc2c1ncn2[C@H]1C[C@H](O)[C@@H](CO)O1 | -34.9% (inactive)
CC(=O)N(C)C[C@H]1Oc2cc(C#Cc3ccc(F)cc3)ccc2S(=O)(=O)N([C@H](C)CO)C[C@H]1C | -17.6% (inactive)
CC(C)(C)c1ccc(S(=O)(=O)NCCc2ccncc2)cc1 | -16.2% (inactive)
C[C@@H]1CCCCO[C@H](CN(C)CC2CCCCC2)[C@H](C)CN([C@H](C)CO)C(=O)c2cc(NC(=O)Nc3ccc4c(c3)OCO4)ccc2O1 | -18.8% [at 12 µM] (inactive)
C[C@@H]1CN([C@H](C)CO)S(=O)(=O)c2ccc(C#CC3CC3)cc2O[C@@H]1CN(C)C(=O)c1cccc(F)c1 | -31.4% (inactive)
C[C@H](CO)N1C[C@H](C)[C@@H](CN(C)C(=O)C2CCOCC2)Oc2cc(C#Cc3ccncc3)ccc2S1(=O)=O | -19.7% (inactive)
Cc1ccccc1NC(=O)Nc1ccc2c(c1)C(=O)N(C)[C@@H]1CC[C@H](CC(=O)NCC3CC3)O[C@@H]1CO2 | 9.82% (inactive)
CCOc1cc(C(=O)NC(C)COC)cc(OCC)c1OCC (stereo not drawn) | 0.828% (inactive)
CN1C(=O)c2cc(NC(=O)c3cccs3)ccc2OC[C@H]2O[C@@H](CC(=O)N3CCCCC3)CC[C@H]21 | -11% (inactive)
COc1ccc(-c2oc3ncnc(NCCCN4CCOCC4)c3c2-c2ccc(OC)cc2)cc1 | -33.6% (inactive)

From PubChem BioAssay AID720690 (Broad Institute, 2013)
